Assay results taken from PubChem BioAssay AID624330 (Southern Research Specialized Biocontainment Screening …, 2012).
About 2,100 (0.62%) of roughly 340,000 compounds were called active.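 How the source made its calls: active means first-screen hits whose inhibition reached a set limit at any dose in the follow-up dose series; inconclusive means inhibition above the set first-screen limit but never retested; inactive means the rest.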 Not all results are given here. Entries with a potency or affinity are not part of this list.

Biological target: Rac GTPase-activating protein 1 (Homo sapiens) (UniProt Q9H0H5)
Experiment: blockers of MgcRacGAP-driven Rac1 GTP hydrolysis – biochemical, ADP Hunter fluorescence, primary and confirmatory, confirmation (AID 624330);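 further: fluorescence reports GDP produced by GAP-driven GTP hydrolysis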
Conditions: MgcRacGAP-stimulated Rac1 GTP hydrolysis, at 30 µM, stronger effect = higher value, GST-tagged Rac1 F28L mutant substrate

Rac GTPase-activating protein 1 (Homo sapiens), sequence (Q9H0H5 whole entry, looked up): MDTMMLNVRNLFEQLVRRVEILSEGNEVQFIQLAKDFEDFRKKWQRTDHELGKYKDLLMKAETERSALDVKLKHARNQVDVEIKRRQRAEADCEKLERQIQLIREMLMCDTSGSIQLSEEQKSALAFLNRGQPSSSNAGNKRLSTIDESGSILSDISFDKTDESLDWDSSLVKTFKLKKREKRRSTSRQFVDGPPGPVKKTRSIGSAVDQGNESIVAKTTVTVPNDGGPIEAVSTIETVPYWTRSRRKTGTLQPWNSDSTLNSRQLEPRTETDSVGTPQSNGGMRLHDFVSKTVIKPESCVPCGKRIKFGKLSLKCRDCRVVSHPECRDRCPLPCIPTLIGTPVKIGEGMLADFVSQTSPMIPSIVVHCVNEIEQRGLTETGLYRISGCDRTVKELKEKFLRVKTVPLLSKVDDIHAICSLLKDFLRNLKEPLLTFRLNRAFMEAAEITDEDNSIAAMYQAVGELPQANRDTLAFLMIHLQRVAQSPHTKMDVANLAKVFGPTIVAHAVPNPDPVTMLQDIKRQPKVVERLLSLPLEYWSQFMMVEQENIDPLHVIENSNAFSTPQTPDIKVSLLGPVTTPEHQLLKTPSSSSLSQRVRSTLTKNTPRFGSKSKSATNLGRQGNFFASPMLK

inhibition, inactive:
COc1ccc(COCC(O)CN2CCC(CN3C(=O)c4cccc5cccc(c45)C3=O)CC2)cc1OC (stereo not given) 5.74%
O=C(c1cc(=O)c2ccccc2o1)N1CCCc2ccccc21 4.48%
O=C(O)CCCC(=O)Nc1nc2n(n1)C(c1ccc(F)cc1)CC(c1ccc(Cl)cc1)N2 (stereo not given) -3.19%
Brc1ccc(CSc2nccn2-c2ccccc2)cc1 -2.52%
CCOc1ccc(-c2nnc(-c3ccccc3)n2-c2ccccc2)cc1 1.23%
CCOc1ccc(S(=O)(=O)NCCC(=O)OCC(=O)N2CC(=O)Nc3ccccc32)cc1 2.23%
CCN(CC)S(=O)(=O)c1ccc(Cl)c(NC(=O)COC(=O)c2cc(-c3ccccc3Cl)nc3ccccc23)c1 5.1%
CC(C)N(Cc1nccn1C)C(=O)c1ccc2oc(CCCc3ccccc3)nc2c1 -4.5%
COc1ccc(NC(=O)Nc2ccc(OC)cc2)cc1 4.31%
COc1cc(OC)c(C(=O)Nc2ccncc2)cc1OC 6.31%
Cc1oc(-c2ccccc2)cc1C(=O)Nc1ccccc1 19.3%
COc1ccc(NC(=O)c2cc(-c3ccccc3)oc2C)cc1 8.42%
COc1cc(C(=O)Nc2ccc(N(C)C)cc2)c([N+](=O)[O-])cc1OC 19.1%
COc1ccc(NC(=S)c2ccc(N(C)C)cc2)cc1 6.87%
CCOc1ccccc1C(=O)NCC(=O)NCC(C)(C)N1CCOCC1 3.54%
O=C(C1COc2ccccc2O1)N1CCN(c2nc3c(F)cc(F)cc3s2)CC1 (stereo not given) 1.62%
CCOC(=O)C1CCCN(S(=O)(=O)c2c(C)c(C)cc(C)c2C)C1 (stereo not given) 3.51%
COC(=O)C1=C(C(=O)c2ccccc2)C(c2cccs2)n2nnnc2N1 (stereo not given) 12.1%
CCN(c1ccccc1)S(=O)(=O)c1cccc(C(=O)Nc2cccc(C)n2)c1 16.5%
CCC1CCCCN1C(=O)CSc1nc(N)cc(=O)[nH]1 (stereo not given) 9.52%
COc1ccc(Cl)cc1NCCC(O)c1ccc(F)cc1 (stereo not given) 10.5%
COc1ccc(C(O)CNc2ccc(C)cc2)cc1 (stereo not given) 12.6%
Cc1cccc(NC(=O)c2ccc(COc3ccccc3)o2)n1 -1.27%
CC(C)(CC(=O)OCC(=O)Nc1ccccc1F)CC1=NS(=O)(=O)c2ccccc2N1 8.87%
CCOC(=O)C1(CC2CCCCO2)CCN(C(=O)Nc2ccc(C)c(C)c2)CC1 (stereo not given) 8.55%
O=C(NCc1ccccc1)C1=C[C@H](c2csc3ccccc23)C[C@H](OCCCCO)O1 5.83%
Cc1nonc1C(=O)N/N=C/c1cccc(O)c1 5.55%
COc1cc(/C=N/NC(=O)c2c(C)nnn2-c2nonc2N)ccc1O 21.5%
COc1cccc(/C=N/NC(=O)c2nnn(-c3nonc3N)c2C(C)C)c1 2.84%
Cc1nonc1C(=O)N/N=C/c1ccncc1 4.44%
COc1cc(/C=N/NC(=O)c2nnn(-c3nonc3N)c2C(C)C)ccc1OCc1ccccc1 12.2%
Cc1nonc1C(=O)N/N=C/c1ccc([N+](=O)[O-])o1 6.74%
Cc1nnn(-c2nonc2N)c1C(=O)N/N=C/c1ccccc1O 5.56%
Cc1nonc1C(=O)N/N=C/c1ccccc1 7.47%
Cc1cc(NC(=O)COC(=O)c2cc([N+](=O)[O-])ccc2N2CCOCC2)ccc1Br -0.1%
O=C(COc1ccccc1F)NC12CC3CC(CC(C3)C1)C2 9.07%
CCN(CC(=O)Nc1c(F)cccc1F)C(=O)c1ccc(=O)n(C)n1 7.24%
CN(C)CCNC(=O)C(=O)NCC1OCCCN1S(=O)(=O)c1cccs1 (stereo not given) 5.17%
CCN(CC)CCN(CC(=O)Nc1c(C)cc(C)cc1C)C(=O)c1ccccc1 14.8%
CCN(CC)C(=O)CSc1nc2ncc(Br)cc2[nH]1 1.23%
CCCCN(C)C(=O)c1ccc2c(c1)N(CC)C(=O)c1ccccc1S2=O (stereo not given) 7.28%
COc1ccc(/C=N/NC(=O)c2nonc2N)cc1OC 11.7%
Cc1nonc1C(=O)N/N=C/c1cc2c(cc1Br)OCO2 -12.5%
COc1ccc(/C=N/NC(=O)c2nonc2C)cc1 17.8%
O=C(N/N=C/c1ccc(O)cc1O)C(=O)N/N=C/c1ccc(O)cc1O 16.7%
COc1ccnc(N=CNOCc2ccc(Cl)cc2)c1C#N 13.5%
COc1ccc(NS(=O)(=O)c2c(C)[nH]c(=O)[nH]c2=O)cc1OC 8.91%
Cc1cccc(N(C)S(=O)(=O)c2ccc3[nH]cc(C(=O)N4CCOCC4)c(=O)c3c2)c1 -3.07%
CCOC(=O)Cc1nnc(NCc2ccccc2)c2ccccc12 6.91%
Cc1cccc(N(CC(=O)NCC2CCCO2)C(=O)CCC(=O)Nc2cc(C)on2)c1 (stereo not given) 4.72%
Cn1cnc2cc(NCc3ccccc3Cl)ccc21 26.5%
COc1cccc(CNc2ccc3c(c2)nc(C)n3C)c1OC 30.5%
COc1cccc(CNc2ccc3c(c2)ncn3C(C)C)c1OC 24.5%
CC(C)(C)n1cnc2cc(NCc3ccccc3O)ccc21 13.7%
Cc1noc(C)c1NC(=O)Nc1cccc2c1O[C@@H](CN(C)Cc1ccc3c(c1)OCO3)[C@@H](C)CN([C@H](C)CO)C2=O 4.09%
CCN1CCCC1CNC(=O)c1ccc(Sc2ccccc2Cl)c([N+](=O)[O-])c1 (stereo not given) 4.96%
Cc1cc(=O)oc2c(CN3CCCC3)c(O)ccc12 6.69%
Cc1c(O)ccc2c(CN3CCOCC3)cc(=O)oc12 17.9%
Cc1cc(=O)oc2c(CN3CCCCC3)c(O)ccc12 2.34%
Cc1ccc2c(CN3CCOCC3)cc(=O)oc2c1C 3.73%
CC1CCN(CC(O)COc2cccc(F)c2)CC1 (stereo not given) 2.16%
NC(=O)c1ccc(NC(=O)CN2CCN(C(=O)c3ccco3)CC2)cc1 13.6%
CSc1cccc(CN2CCCC(CNC(=O)c3ccco3)C2)c1 (stereo not given) 8.31%
Cc1c(NC(=O)Nc2ccc(Cl)c(Cl)c2)sc(=S)n1C -8.84%
N#C/C(=C\c1cccc(O)c1)C(=O)N1CCCCC1 11.3%
N#C/C(=C/c1cc(Cl)c(O)c(Cl)c1)C(=O)N1CCCCC1 10.9%
O=C(O)c1c2c(nc3ccccc13)/C(=C/c1ccc(OC(F)F)cc1)CCC2 9.02%
O=C(O)c1ccc(/C=C2\CCCc3c2nc2ccccc2c3C(=O)O)cc1 3.69%
CN(C)C(=O)CCc1ccc2c3c([nH]c2c1)[C@]1(C)[C@@H](C(=O)N2CCOCC2)C[C@H](CC(=O)NCc2cccc(C(F)(F)F)c2)C(=O)N1CC3 -2.92%
C/C(=N/NC(=O)c1cccc(Br)c1)C1CC2CCC1C2 (stereo not given) -6.86%
Cc1ccc(/C=C(/C#N)c2nc(CCN3C(=O)c4ccccc4C3=O)cs2)cc1 9.96%
COc1ccc(N2CCN(C(C)C(=O)N3CC(C)OC(C)C3)CC2)cc1 (stereo not given) 26.9%
CC(C(=O)NC1CCCC1)N1CCN(Cc2ccccc2)CC1 (stereo not given) 9.35%
CN1CCN(C(=O)NC2CCCCC2)CC1 13%
CCN1CCN(C(C(=O)NC2CCCCC2)c2ccc(Cl)cc2)CC1 (stereo not given) 2.93%
CC(C(=O)NC(=O)NC1CCCCC1)N1CCN(c2ccccn2)CC1 (stereo not given) 4.4%
CN1CCC(NC(=O)NC2CCCCC2)CC1 4.99%
CC(C(=O)NC(=O)NC1CCCCC1)N1CCN(C(c2ccccc2)c2ccccc2)CC1 (stereo not given) 4.85%
COc1ccc(N2CCN(C(C)C(=O)N3CCc4ccccc43)CC2)cc1 (stereo not given) 19.8%
C=CCN1C(=O)CS/C1=N\S(=O)(=O)c1ccc(Cl)cc1 -1.54%
CCOC(=O)c1c(C)n(C)c2ccc(OC)c([N+](=O)[O-])c12 8.57%
CCCOc1c(Br)cc(C(=O)NCC)cc1OC 13%
CSCCC(NS(=O)(=O)c1ccc2c(c1)oc(=O)n2C)C(=O)NCc1ccc(C)cc1 (stereo not given) 9.41%
CCCNC(=O)c1ccc(OC)cc1OC -1.98%
Cc1cccc(N=C2CCCC2C(=O)Nc2cccc(C)c2C)c1C (stereo not given) 5.77%
NC(=O)c1ccsc1NC(=O)COC(=O)c1cc(Cl)ccc1O 0.77%
CC(=O)NC(C(=O)c1ccccc1)N1CCCCC1 (stereo not given) 13.8%
Cc1ccc(/C=C2/NC(=O)[C@H](C)NC2=O)cc1 6.59%
CCN1C(=NCCOC)N[C@@H](CCc2ccccc2)[C@H](C(=O)OC)[C@H]1C 12.5%
C=C(C)CSc1nc2sc3c(c2c(=O)n1-c1ccccc1)CCN(C)C3 11.6%
COc1cccc(N2CCN(C(=O)NC3CCCCC3)CC2)c1 2.77%
O=C(NC1CCCCC1)N1CCN(c2ccc(Cl)cc2)CC1 6.94%
O=C(c1ccccc1Cc1ccccc1)N1CCN(S(=O)(=O)c2ccccc2Br)CC1 3.3%
COc1ccc(S(=O)(=O)N2CCN(C(=O)CCSc3ccccc3)CC2)cc1 7.76%
O=C(CNC(=O)c1ccccc1Br)N/N=C/c1ccco1 5.21%
